Only some compounds are listed: those with a hit (about 1.2% of all), similar ones and a draw of the others.
TrxR1 substrate: rat thioredoxin reductase 1 substrate activity; O89049; purified TrxR1 substrate turnover, NADPH consumption readout; Potency, µM (series often up to 114 µM), inactives show at the highest dose activity change, negative = substrate turnover; 390,000 tested, 0.01% active; AID 588456; also: nearly all actives have a fitted effect of over 50% in size
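Rat TrxR1, dispensed at 90 nM, was prereduced with 400 uM NADPH (final) for 5 min at ~22 deg C, then incubated with compound 15 min before 400 uM selenite. A first-read NADPH fluorescence drop versus no-compound background flagged substrates.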
GALK inh: blocks human galactokinase activity; Purified GALK, Kinase-Glo residual ATP luminescence; Potency, µM (titrated, usually from 57.5 µM), inactives show top-dose activity change, negative = inhibition, actives largely listed as inhibitors; 270,000 tested, 0.007% active; AID 1868
Target sequence (P51570 whole entry, looked up): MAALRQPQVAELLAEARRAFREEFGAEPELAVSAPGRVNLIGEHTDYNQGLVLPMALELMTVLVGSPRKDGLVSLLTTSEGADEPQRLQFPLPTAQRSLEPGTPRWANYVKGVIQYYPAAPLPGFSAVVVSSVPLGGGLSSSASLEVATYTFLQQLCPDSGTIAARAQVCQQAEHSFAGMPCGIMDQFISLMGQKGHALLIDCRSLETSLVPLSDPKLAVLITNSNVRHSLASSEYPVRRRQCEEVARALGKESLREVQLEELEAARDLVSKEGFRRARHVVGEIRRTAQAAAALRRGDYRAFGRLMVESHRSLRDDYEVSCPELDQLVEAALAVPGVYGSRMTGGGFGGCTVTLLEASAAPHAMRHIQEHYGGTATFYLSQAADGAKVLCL
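GALK at 5 nM final was combined with compound, 35 uM ATP and 100 uM galactose in HEPES pH8.0 with MgCl2 and DTT. The reaction ran one hour at room temperature before luminescent ATP detection.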
rTrxR1 inhibitor: blocks rat thioredoxin reductase 1 | O89049 | recombinant rTrxR1, NADPH fluorescence consumption, selenite substrate | Potency, µM (highest dose often 114 µM), for the others: at the top dose activity change, negative = inhibition, most hits filed as inhibitors | 390,000 tested, 1% active | AID 588453; also: nearly all actives have a fitted effect of over 65% in size
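Rat TrxR1 (90 nM in the dispensed reagent) was pre-reduced with 400 uM NADPH for 5 min at room temperature, then incubated with compound for 15 min. After 400 uM selenite was added, NADPH fluorescence (Ex 340/Em 450 nm) was followed for 8 min.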
NPSR antagonist: neuropeptide S receptor (human) antagonism, cAMP | Potency, µM (series often up to 38.3 µM), for the others: at the top dose activity change, negative = inhibition, hits mostly inhibitors | Q6W5P4 | CHO-NPSR cells, cAMP TR-FRET, antagonist mode | 220,000 tested, 1% active | AID 1461; also: nearly all actives have a fitted effect of over 50% in size
Target sequence (Q6W5P4 whole entry, looked up): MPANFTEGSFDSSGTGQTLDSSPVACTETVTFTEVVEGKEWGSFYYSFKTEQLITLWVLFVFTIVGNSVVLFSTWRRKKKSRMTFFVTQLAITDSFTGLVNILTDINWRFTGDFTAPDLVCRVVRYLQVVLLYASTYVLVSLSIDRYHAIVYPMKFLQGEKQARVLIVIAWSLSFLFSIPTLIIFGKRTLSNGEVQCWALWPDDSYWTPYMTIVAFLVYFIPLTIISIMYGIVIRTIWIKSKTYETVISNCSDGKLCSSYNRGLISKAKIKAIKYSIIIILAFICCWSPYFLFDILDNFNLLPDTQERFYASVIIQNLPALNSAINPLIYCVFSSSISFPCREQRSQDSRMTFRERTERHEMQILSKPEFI
* hit, by the source's call; ? = inconclusive; . = no result given; [ ] = dose if it differs, or a comment. Calls follow the shape of the dose curve; as a rule, active = well fitted curve in the direction sought with a large enough effect; inconclusive = small, poorly fitted or top-dose-only effect, or another doubt; inactive = no such curve, though single readings can be large; an effect the other way counts as inactive or inconclusive. % is scaled to controls: 0 for no effect and ±100 for the full control effect; potency is read from the fitted curve at half-maximal effect.

SMILES | TrxR1 substrate | GALK inh | rTrxR1 inhibitor | NPSR antagonist
CC1(C)C(/C=C/C=C/C=C/C=C2\N(CCCCS(=O)(=O)O)c3ccc4ccccc4c3C2(C)C)=[N+](CCCCS(=O)(=O)[O-])c2ccc3ccccc3c21 | -16.2% | . | 3.55µM* | .
Nc1c(Cl)cnn(-c2ccccc2)c1=O | 4.0% | . | 24.8% | .
Nc1cccnc1Sc1cccc(Cl)c1 | 19.2% | . | 10µM* | 9.1%[46.1 µM]
O=C(CCN1CCN(c2ccccc2F)CC1)c1ccc(Br)cc1 | 10.3% | -0.3% | 0.282µM* | -13.1%[46.1 µM]
CCOC(=O)c1c(N2C(=O)C3C4C=CC(O4)C3C2=O)sc2c1CCCC2 (stereo unspecified) | -1.8% | 1.8% | 12.6µM* | -17.6%[46.1 µM]
COc1ccccc1C(=O)Nc1cc(-c2ccc(C)cc2)no1 | -1.6% | -6.7% | 22.4% | .
O=C1C(NS(=O)(=O)c2cccs2)=C(N2CCN(c3cccc(C(F)(F)F)c3)CC2)C(=O)c2ccccc21 | -10.1% | 0.5% | ? | 10µM*
COc1cc(Nc2ccccc2Cl)c([N+](=O)[O-])nc1[N+](=O)[O-] | -4.0%[57.1 µM] | 0.8% | 0.398µM* | -20.8%[46.1 µM]
Cc1ccccc1CN1Cc2cccc3c2[C@H](C=CC3)CC1=O | 5.0% | . | 4.1% | .
O=C(CSC1=Nc2ccccc2C2=NC(Cc3ccccc3)C(=O)N12)Nc1cccc(Cl)c1 (stereo unspecified) | -0.1%[57.1 µM] | . | 4.3%[57.1 µM] | .
Cc1ccc(-c2nn(-c3ccccc3)cc2C2SCC(=O)N2Cc2ccccc2)o1 (stereo unspecified) | 13.7% | -1.3% | 56.2µM* | -25.3%[46.1 µM]
CC(=O)Nc1ccc(-c2nnc(SCC(=O)c3ccc([N+](=O)[O-])cc3)o2)cc1 | 3.5%[11.4 µM] | . | 10.3%[11.4 µM] | .
N=c1c2c(-c3ccccc3)c(-c3ccccc3)n(Cc3ccco3)c2ncn1Cc1ccco1 | -0.7% | -0.2% | -19.7% | 10µM*
CC(C)(C)CC(C)(C)N=C1Nc2ccc([N+](=O)[O-])cc2N[C@]12C[C@H]1CCCC(=O)N3CC[C@@H](C2)[C@@H]13 | -12.8% | . | -10.0% | .
CCN(CC)c1ccc2c(Cl)c(Br)c(=O)oc2c1 | -2.9% | -3.1% | ? | 3.16µM*
CC(=O)NN1C(=O)/C(=C\c2ccc(Br)o2)SC1=S | -15.3% | . | ? | -11.2%
CCC1CCCCN1S(=O)(=O)c1ccc(NC(=O)c2nc(S(C)(=O)=O)ncc2Cl)cc1 (stereo unspecified) | -1.8% | 0.0% | 7.08µM* | .
Cc1ccc(-n2ncc3c(N4CCCC4)ncnc32)c(C)c1 | -2.9% | 1.3% | -1.0% | -25.8%[46.1 µM]
Cc1ccc(-n2ncc(C(=O)NCc3ccco3)c2C2CCN(C(=O)OC(C)(C)C)CC2)c(C)c1 | -3.8% | . | 1.3% | .
COc1cc2nc(N3CCN(C)CC3)nc(NC3CCN(C)CC3)c2cc1OC | 87.8% | . | ? | .
CCC(=O)NC(=S)Nc1ccccc1C(=O)OC | -4.5% | 0.9% | 50.1µM* | 18.4%
O=C(/C(=C/O)N=Nc1ccccc1)c1cccs1 | -9.1% | 0.2% | 24.9%[57.1 µM] | 10µM*
O=[N+]([O-])c1cc(-c2nc(-c3cccnc3)no2)ccc1NCc1ccccc1 | -8.6% | . | -2.0% | .
Cn1c(C(=O)OCC(=O)NCc2ccco2)cc2sccc21 | 2.4% | 5.3% | 25.1µM* | -15.1%[7.67 µM]
CCc1ccccc1N(C)C | 5.0% | . | 23.3% | .
SMILES | TrxR1 substrate | GALK inh | rTrxR1 inhibitor | NPSR antagonist
Cc1ccc(CS(=O)(=O)c2ccc(C(=O)N3CCCCC3)cc2[N+](=O)[O-])cc1 | 11.7%[57.1 µM] | 1.8% | -51.6% | -1.3%
COC(=O)c1ccc(OCC2c3cc(OC)c(OC)cc3CCN2C(=O)COc2ccc(Cl)cc2)cc1 (stereo unspecified) | 3.0%[57.1 µM] | . | 17.7%[57.1 µM] | .
O=c1c(Cl)c(Cl)cnn1-c1ccccc1 | 4.8% | -2.4% | 14.1µM* | -19.0%[46.1 µM]
O=c1oc2cc(O)ccc2c2ccccc12 | 3.4%[57.1 µM] | -2.8% | 5.9%[57.1 µM] | 5.01µM*
CCOc1ccc(NC(=O)CSc2ccc(-c3ccco3)nn2)cc1 | 4.3% | -1.1% | ? | .
Cn1c(=O)n(C)c2cc(N3CCOCC3)c(NS(=O)(=O)c3cccc(C#N)c3)cc21 | 7.2%[57.1 µM] | . | 17.2%[57.1 µM] | .
Cc1cc2n(n1)SC(Nc1ccc(F)c(Cl)c1)N2 (stereo unspecified) | 2.7%[57.1 µM] | -2.3% | 14.1µM* | -11.9%[46.1 µM]
COc1ccc(C)c2sc(NC(=O)CCS(=O)(=O)c3ccccc3)nc12 | 1.6% | -9.9% | 39.8µM* | .
COC(=O)C1=C[C@@H](C(=O)OC)[C@@H]2C3=C(C(=O)[C@@]2(C)NC(=O)c2ccccc2)[C@H](C)[C@@H]2C(=O)N(Cc4ccccc4)C(=O)[C@@H]2[C@@H]3C1 | -4.2% | . | 7.9% | .
O=[N+]([O-])c1ccc(/C=C2\C=C(C(O)c3ccc([N+](=O)[O-])cc3)c3ccccc32)cc1 (stereo unspecified) | -10.3% | . | -5.6% | .
COC1(OC)C=CC(=O)C=C1NC(=O)c1ccccc1OC(C)=O | -4.5%[57.1 µM] | . | 12.6µM* | .
N#CCCN(C(=O)CCl)c1cccc(Cl)c1 | 7.1% | -0.8% | 8.91µM* | 25.4%
O=C(C1COc2ccccc2O1)N1CCN(c2nc3c(F)cccc3s2)CC1 (stereo unspecified) | -5.1%[57.1 µM] | . | 0.9%[57.1 µM] | .
Nc1ccc(/C=C/C(=O)c2cccs2)cc1 | 2.4%[57.1 µM] | -2.8% | -8.7% | -22.0%
CCC1=C[C@@H]2CN(C1)Cc1c([nH]c3ccccc13)[C@@](C(=O)OC)(c1cc3c(cc1OC)N(C)[C@H]1[C@@](O)(C(=O)OC)[C@H](OC(C)=O)[C@]4(CC)C=CCN5CC[C@]31[C@@H]54)C2 | 3.6% | . | 28.2µM* | .
O=C(Cn1nc(-c2ccco2)ccc1=O)Nc1ccc(Br)cc1 | 20.5% | 7.2% | 39.8µM* | .
N#C/C(=C\c1ccc(-c2cc(Cl)ccc2Cl)o1)C(=O)Nc1ccccc1C(=O)O | 5.6% | . | 12.7% | .
COc1ccccc1-c1n[nH]c(=S)n1Cc1ccco1 | . | 13.3% | . | -13.4%
CC(C)(C)c1ccc(C(=O)CC(Sc2ccc(Cl)cc2)C(=O)O)cc1 (stereo unspecified) | -5.7% | 3.7% | 56.2µM* | ?
CC(=O)Nc1ccc(C(=O)/C=C/c2ccco2)cc1 | -10.8% | -3.2% | 44.7µM* | -1.9%
COc1cccc(OCc2cc(C3Nc4ccccc4C(=O)N3Cc3ccco3)ccc2OC)c1 (stereo unspecified) | 36.7% | 0.2% | ? | ?
O=C(CSc1nc2nc(-c3cccs3)cc(C(F)(F)F)c2c(=O)[nH]1)C(F)(F)F | 609.0% | 3.3% | 35.5µM* | .
COc1ccc(NC(=S)NC(NC(=O)CCl)C(Cl)(Cl)Cl)c([N+](=O)[O-])c1 (stereo unspecified) | 0.9% | 0.3% | 10µM* | 22.0%
Cc1cccc(NC(=O)Cn2nc(-c3ccco3)ccc2=O)c1C | 20.6% | -0.9% | ? | .
Cc1ccc(C2NC(c3ccc4c(c3)OCO4)=CC(c3cc(Br)ccc3O)N2)cc1 (stereo unspecified) | 11.5%[0.0914 µM] | . | -10.4% | .
SMILES | TrxR1 substrate | GALK inh | rTrxR1 inhibitor | NPSR antagonist
COc1cc2nc(N3CCOCC3)nc(NC(C)C)c2cc1OC | 102.6% | . | -36.0% | .
COc1cc2nc(Cl)nc(NC3CCN(C)CC3)c2cc1OC | -2.0% | . | 5.5% | .
NC(=O)CN1C(=O)/C(=c2\sc3nc(=O)c(Cc4ccccc4)nn3c2=O)c2ccccc21 | 3.0% | -2.0% | 17.8µM* | 4.4%
CCCCNc1nc(Oc2ccc(=O)n(-c3ccccc3)n2)nc(N(CC)CC)n1 | -12.7% | . | -5.1% | .
COc1ccc(N2CCN(C(c3ccccc3)c3nnc(-c4ccccc4Cl)o3)CC2)cc1 (stereo unspecified) | 1.2%[57.1 µM] | . | 3.5%[57.1 µM] | .
CCn1c(=O)c([N+](=O)[O-])c(Cl)c2ccccc21 | 5.2% | -2.8% | 2.51µM* | ?
Cc1ccc(SC(CC(=O)c2ccc(F)cc2)C(=O)O)cc1 (stereo unspecified) | 11.1%[57.1 µM] | -3.8% | ? | .

Bioassay records from PubChem.
